# Among all 69,000 compounds or so, about 8,600 (12%) showed an effect of 50% or more. This excerpt belongs to a sample that is enriched for strong results.
# Tested on: Plasmodium berghei
# Assay: Screen against P. berghei liver stage (PbLuc), transformed with Luciferase, at 10uM
# Assay type: functional, HepG2
# Details: tested at 10 uM
row,SMILES,INHIBITION [%]
1,CN(C)c1ncccc1CNS(=O)(=O)c1c(F)cccc1F,11.6
2,CCOCC(=O)NCC1(NC(C)c2ccccc2)CCOCC1 (centres undefined),42
3,Fc1cccc(CN2CCC(c3noc(-c4ccncc4)n3)CC2)c1F,28.5
4,CC(NC(=O)NCC1(c2ccc(F)cc2)CC1)c1nncn1C (centres undefined),31.9
5,Cc1n[nH]c2c1C(c1ccc(Cl)cc1)SCC(=O)N2 (centres undefined),46.7
6,CC(C)N(CC(=O)O)Cc1cccc(Br)c1,13.2
7,COc1cc(C2Nc3cc(Cl)ccc3C3=NCCN32)ccc1O (centres undefined),-43
8,Cc1noc(C)c1CN1CCN(c2ccnc(-c3ccccc3)n2)CC1,62.5
9,c1cncc(-c2ncnc3c2CCN(Cc2cccs2)CC3)c1,-49.8
10,Cc1ccc(-c2nc(CN3CCCCC3Cn3cncn3)no2)cc1 (centres undefined),21.5
11,COc1cccc(C=CCCN2CCC(C(=O)N3CCCC3)CC2)c1,-16.1
12,CC(C)(C)c1ncc(CNCC2CCCn3ccnc32)s1 (centres undefined),-7.66
13,CCc1nc(C2CCCN2Cc2nnc(C3CC3)o2)no1 (centres undefined),-5
14,O=C(Cc1cccnc1)N1CCC2(CC1)CCN(C1CCOC1)C2 (centres undefined),53.4
15,O=C(NCc1nc2cc(F)ccc2[nH]1)c1ccc[nH]1,-7.16
16,O=C(CCCc1ccccc1)N1CCC(Nc2cccnn2)CC1,-6.44
17,Clc1ccc(CNc2cnn(CCN3CCOCC3)c2)cc1Cl,56
18,Cc1cnn(CCNCc2cc(C#N)ccc2F)c1,34.15
19,CSc1ccc(C(=O)N2CCOCC2c2c(C)nn(C)c2C)o1 (centres undefined),23.4
20,CCCN(Cc1cccnc1)C1CC(C)(C)NC(C)(C)C1,10
21,Cc1n[nH]cc1CNC1CCN(c2cccc(C(F)(F)F)c2)CC1,78.6
22,CS(=O)(=O)NCC1CCCN(Cc2ccc(F)c3cccnc23)C1 (centres undefined),18.5
23,CN(Cc1cccnc1)CC1CC12CCCC2 (centres undefined),60.9

row,SMILES,INHIBITION [%]
1,Cc1cccc(CN2C[C@H]3CC[C@@H](C2)N(Cc2c(C)noc2C)C3=O)n1,-84
2,CCc1cnc(CN(C)C(=O)Nc2cnn(CC3CCCO3)c2)s1 (centres undefined),51.4
3,CCN(Cc1cccc2c1OCO2)C(=O)Nc1ccncc1,46.5
4,Cc1nc(C)c(C(=O)N2CCc3nnc(C4CCCCN4C)n3CC2)o1 (centres undefined),-4.68
5,Cc1nc(-c2noc3ccc(C(=O)NCCN4CCOCC4)cc23)cs1,46.7
6,O=C(Nc1ccccn1)c1cncc(C2CCNCC2)n1,-35.5
7,Cc1cc(N(C)C)nc(C2(C)CCCN2C(=O)c2ccccc2)n1 (centres undefined),15.9
8,CCN(CCn1cccn1)C(=O)CN1C(=O)OC[C@@H]1c1ccccc1,9.63
9,CCCc1noc(-c2cn(CC(=O)N(CC)CC)nn2)n1,-51.7
10,Cn1cc(Cl)c(CN(Cc2ccsc2)CC2CCCO2)n1 (centres undefined),11.5
11,CCSCCC(C)N(C)C(=O)c1cc(C)no1 (centres undefined),55.2
12,CN(C)C[C@H]1OC[C@@H]2CCN(S(=O)(=O)c3ccccc3)C[C@@H]21,26.7
13,CCc1cc(O)n2nc(C3CCN(C(=O)c4cccnc4)CC3)cc2n1,13.3
14,O=c1ccc2c(n1CC1CC1)CCC(NCc1cccs1)C2 (centres undefined),92.8
15,CN1CCCCCC1C(=O)N1CCN(c2ccccc2C#N)CC1 (centres undefined),62.4
16,CN1CCOC(CNC(=O)CCCc2ccccc2)C1 (centres undefined),-4.15
17,CN(C)c1cc(C2CCCN2Cc2ccccc2OCC(=O)O)ccn1 (centres undefined),24.4
18,Cc1occc1C(=O)N1CCCC(C2=Nc3ccccc3S(=O)(=O)N2)C1 (centres undefined),-7.679
19,c1ccc(CN2CCN3C[C@H](Oc4cncnc4)C[C@H]3C2)nc1,-8.6
20,CCOc1ccc(C(=O)N2CCCC2c2c(C)nn(C)c2OC)cn1 (centres undefined),-105
21,Cc1nnc(NC(=O)NC2CCCc3c2cnn3CCO)s1 (centres undefined),38
22,O=C(c1ccccn1)N1CC[C@@H](N2CCOCC2)[C@@H]1Cc1ccccc1,39.2
23,CN(C)C(=O)N1CCC2(CCCN(Cc3cnn(C)c3)C2)C1 (centres undefined),52.9

row,SMILES,INHIBITION [%]
1,O=C(c1ccco1)N1CCO[C@@H]2CN(c3ccccn3)CC[C@@H]2C1,-26.5
2,Cc1cc(F)ccc1S(=O)(=O)N1C[C@@H](C)[C@@](C)(O)C1,52.5
3,COCCNC(=O)c1ccc(NCc2csc(C)n2)cc1Cl,16
4,CSC(C)C(=O)Nc1ccnn1-c1ccccc1C (centres undefined),-2.61
5,O=C([C@H]1CCCO1)N1CCc2ncc(CN3CCOCC3)n2CC1,22.9
6,CSc1ccc(CN(CCO)C(=O)CCc2cccc(F)c2)cc1,-1.04
7,O=S(=O)(Cc1ccccc1F)N1CCCC1c1nnc2n1CCCCC2 (centres undefined),20.1
8,c1ccc(OCCN2CCN(c3ncnc4[nH]ccc34)CC2)cc1,35.1
9,CC(C)COCCNC(=O)NC1CCCN(c2cnn(C)c2)C1 (centres undefined),-49.3
10,CCOCC1CN(C(=O)c2ccnnc2)Cc2cnn(CC)c21 (centres undefined),5.44
11,CC1N(CC2CC2)C(=O)COC12CCN(C(=O)c1ccncc1)CC2 (centres undefined),48.2
12,C[C@@H]1CN(Cc2cc(C3CCCCC3)no2)CC[C@]1(C)O,61.1
13,COCC1CN(c2ccc(C)nn2)Cc2cnn(C)c21 (centres undefined),20.6
14,Cc1cc(C)n(CC2CN(c3cnc4ccccc4n3)CCO2)n1 (centres undefined),29.7
15,Cc1nnc(N2CCCC3(CN(c4ccccn4)CCO3)C2)o1 (centres undefined),-34
16,CSc1ccccc1C(=O)N(C)Cc1nncn1C(C)C,37.4
17,O=C1CCCN1Cc1ncn2c1CN(C(=O)NC1CCCCC1)CCC2,-19.5
18,COc1ccc(NC(=O)N(CCO)Cc2ccsc2)c(OC)c1,5.85
19,Cc1ccc(CN2CCC3(C2)C(=O)N(CC2CC2)c2ccccc23)s1 (centres undefined),55
20,COCCN(C)C[C@@H]1CN(c2cc(C)nc3ccccc23)C[C@@H]1CO,-34.8
21,CC(C)(C)CC(=O)N1CCCC2(CC(C(=O)Nc3ccccc3)=NO2)C1 (centres undefined),-32
22,Cc1cc(NC(=O)N2CCOC(C(N)=O)C2)ccc1Br (centres undefined),-62.8
23,Cc1nn(Cc2ccc(C(=O)NC3CCS(=O)(=O)C3)cc2)c(C)c1Br (centres undefined),7.3

# — ChEMBL document CHEMBL4513216, “Probing the Open Global Health Chemical Diversity Library for Multistage-Active Starting Points for Next-Generation Antimalarials” (ACS Infect Dis, 2020)
